rCAG RNA binder: molecules binding r(CAG) RNA repeats | r(CAG) RNA repeat, TO-PRO-1 dye displacement fluorescence | inhibition, % at 3 µM | actives 1.3% (n = 370,000);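 active = inhibition above the plate cutoff, the mean of all test compounds on that plate plus 3 SD, cut at about 35% in these data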;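 also: 0% = DMSO alone and 100% = 100 µM mitoxantrone as full dye displacement; higher means more dye released from RNA so lower well fluorescence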
NadD inh: inhibitors of Staphylococcus aureus NadD; actives 0.78% (n = 360,000); purified NadD enzyme, colorimetric absorbance read-out; inhibition, % at 20 µM; in the data active = inhibition above about 26%
FAS TE block: FAS thioesterase (human) inhibition. P49327. actives 0.67% (n = 360,000). inhibition, % at 15 µM. recombinant FAS-TE, OMFH fluorogenic substrate, fluorescence endpoint. AID 602261;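 active = compounds whose normalised, plate-corrected inhibition of enzyme fluorescence in the single-dose primary screen is 50% or more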;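 also: 0% = DMSO with enzyme and 100% = substrate without enzyme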
NR3A LBD binder: NR3A (human) ligand-binding domain modulation. actives 2.5% (n = 340,000). NR3A LBD differential scanning fluorimetry, Tm shift; 0% = protein alone, 100% = glycine-bound protein. Tm shift relative to glycine control, % at 25 µM;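 active = melting temperature shift of at least 10% of the positive control shift, at one fixed dose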
rCAG bind conf: r(CAG) RNA repeat binding, confirmation; shares compounds with rCAG RNA binder; TO-PRO-1 dye displacement fluorescence; inhibition, % at 3 µM; actives 70% (n = 4,300); AID 652065;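 active = inhibition above a per-plate cutoff, the mean inhibition of sample wells plus 3 SD, cut at about 35% in these data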;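 also: loss of TO-PRO-1 fluorescence as compound displaces dye from 1x1 AA loop RNA; 0% = DMSO only wells and 100% = 100 µM mitoxantrone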
DNA CAG counter: DNA CAG dye complex inhibition counter-screen | shares compounds with rCAG RNA binder | d(CAG) DNA oligo TO-PRO-1 dye displacement, fluorescence | inhibition, % at 3 µM | actives 94% (n = 4,300);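 active = inhibition above its plate's cutoff, the mean test-well inhibition plus 3 SD, cut at about 4.8% in these data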;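 also: 0% = DNA dye mix with DMSO and 100% = 100 µM mitoxantrone; hits displace the dye from DNA and so lower well fluorescence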
Numbers without * were called inactive; nt = no result given. Sampled rows, rich in hits. Any-hit rate of the full collection: about 4.3%.

SMILES	rCAG RNA binder	NadD inh	FAS TE block	NR3A LBD binder	rCAG bind conf	DNA CAG counter
CCOc1cc(-c2c(C#N)c(=O)[nH]c3c2c(C)nn3-c2ccc(F)cc2)ccc1O	48*	2	-5	-10	27	6.6*
COc1cccc([C@@H]2CC=C(C(=O)O)[C@H](c3cccc(Cl)c3)N2S(=O)(=O)c2ccc(C)cc2)c1	62*	-1	7	-9	63*	26*
CCCSc1nnc(N2C(=O)C(O)=C(C(=O)c3ccco3)C2c2ccccc2F)s1 (configuration not stated)	48*	14	-8	-3	41*	11*
COC(=O)[C@@]1(Cc2ccc(F)cc2)[C@H]2c3cc(C(=O)N(C)C)n(Cc4ccc(OC)c(OC)c4)c3C[C@H]2CN1C(=O)c1ccccc1	2	nt	nt	0	nt	nt
COc1cc(/C=C/C(=O)O)cc(S(=O)(=O)Nc2ccc3nc(SC)sc3c2)c1OC	50*	1	1	2	32	9.6*
CC1Cc2cc(/C=C3/SC(=S)NC3=O)ccc2O1 (configuration not stated)	37*	1	18	-3	23	5.9*
COc1cccc(C(=O)Nc2cccc(C(=O)NC3=NN(c4c(Cl)cc(Cl)cc4Cl)C(=O)C3)c2)c1	56*	29	2	-5	48*	17*
C=CCOc1ccc(/C=C2\SC(=S)N(NS(=O)(=O)c3ccc(C)cc3)C2=O)cc1	80*	17	43	-12	84*	53*
O=C(Nc1ccc(F)cc1)Nc1nnc(Cc2ccccc2)s1	42*	-5	1	-3	14	15*
O=C(O)CCn1cc(/C=C\C(=O)c2ccc(Cl)cc2)c(-c2cccc(Br)c2)n1	63*	5	2	-11	82*	45*
O=c1cc(-c2c(O)c3ccccc3n(Cc3ccccc3)c2=O)[nH][nH]1	47*	1	-6	-3	22	8.3*
S=C(Nc1ccc2cn[nH]c2c1)Nc1ccccc1Cl	0	0	-10	4	nt	nt
Cc1ccc(CNC(=O)C2CC(c3ccccc3C(F)(F)F)=NO2)o1 (configuration not stated)	38*	3	-5	-1	5	3
O=C(Nc1ccccc1C(=O)O)c1cccc(S(=O)(=O)Nc2ccc(Br)cc2)c1	80*	1	17	12*	58*	21*
O=C(Nc1ccccc1C(=O)O)c1cc(S(=O)(=O)N2CCOCC2)c(Br)s1	47*	-4	-5	-9	67*	36*
O=C(c1ccccc1)C12COc3ccccc3C1ON=C2c1ccccc1 (configuration not stated)	3	nt	nt	nt	nt	nt
O=C(NCCc1ccccc1)OCc1cn(-c2ccc(Cl)cc2)nn1	0	nt	nt	nt	nt	nt
COc1ccc(C2=NN(c3nc4ccccc4s3)C(=O)/C2=C\N(C)C)cc1	46*	2	-6	-3	38*	13*
Cc1cc(C)c(O)c(-c2cc(C(=O)Nc3cccnc3)[nH]n2)c1	5	-4	-7	7	nt	nt
O=[N+]([O-])c1ccccc1N=Nc1ccc(O)cc1O	16	-6	0	-3	nt	nt
Cc1cccc(NC(=S)N/N=C/c2ccc([N+](=O)[O-])s2)c1	36*	16	-13	6	18	11*
COc1ccccc1C(=O)NC1CCCCN(C)C1=O (configuration not stated)	0	nt	nt	nt	nt	nt
CN(C)CCNC(=O)c1cc2c(s1)-c1ccccc1OC2	3	-4	-5	0	nt	nt
N#Cc1cccc(NC(=O)CSc2sc3c(O)cc(=O)[nH]c3c2C#N)c1	47*	18	1	-1	19	7.3*
Cc1[nH]c2ccc(OC(F)(F)F)cc2c1CCN1C(=O)c2ccc(C(=O)O)cc2C1=O	48*	-2	11	-10	44*	13*
Cc1ccc(NS(=O)(=O)c2ccccc2)c(NS(=O)(=O)c2ccccc2)c1	49*	-9	4	-4	48*	13*
CCN(Cc1ccccc1)C(=O)Nc1c(Cl)cccc1Cl	1	nt	nt	nt	nt	nt
CC(C)C[C@H]1COc2cc(Br)ccc2S(=O)(=O)N1Cc1cn(CCC2OCCO2)nn1	1	nt	nt	nt	nt	nt
C[C@@H]1OC(C2CCCCC2)N(C)[C@H]2C[C@H]3c4[nH]c5cccc(-c6ccccc6)c5c4CCN3C[C@@H]12 (some centres not stated)	7	nt	nt	nt	nt	nt
CCOc1cccc(NC(=O)CSc2nncn2N)c1	3	-4	-3	0	nt	nt
